“And” between values parts separate entries of the source, which are not always exact repeats. Equal entries are not always repeated. Hit rate of the full screen: of about 5,500 compounds, about 2,000 (36%) were called active. About 18% were inconclusive and are not listed. Cut-off read from the data, not from the text of the source: active = normalized growth mostly below about 0.91 (no sharp cut-off); inconclusive = no clear call, values can overlap the other calls; inactive = mostly above about 0.92. The list shows a part of the results.
Assay: chemical genetic growth profiling, strain panel (AID 1159580);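 note: tested at 20 µM; growth read once vehicle control cultures reached saturation at 30 °C; 1 = growth at the plate median or of vehicle wells; lower values mean less growth of the strain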
Conditions: growth OD

In the case of `CC1(C)C2(Cl)C(Cl)C(Cl)C(Cl)(C(Cl)Cl)C1(Cl)C2Cl` (configuration not stated), the normalized growth (S. cerevisiae deletion strains, locus YAL013W, strain DEP1, active compounds read low) is reported as 0.98 (inactive), the normalized growth (S. cerevisiae deletion strains, locus YBR021W, strain FUR4, active compounds read low) is reported as 0.985 (inactive) and the normalized growth (S. cerevisiae deletion strains, locus YBR229C, strain ROT2, active compounds read low) is reported as 0.985 (inactive). The normalized growth (S. cerevisiae deletion strains, locus YCL029C, strain bik1, active compounds read low) was 0.982 (inactive), the normalized growth (S. cerevisiae deletion strains, locus YDL035C, strain GPR1, active compounds read low) was 0.947 (inactive) and the normalized growth (S. cerevisiae deletion strains, locus YDL074C, strain BRE1, active compounds read low) was 0.918 (inactive). The normalized growth (S. cerevisiae deletion strains, locus YDL101C, strain DUN1, active compounds read low) was 0.982 (inactive), the normalized growth (S. cerevisiae deletion strains, locus YDL134C, strain PPH21, active compounds read low) was 0.981 (inactive) and the normalized growth (S. cerevisiae deletion strains, locus YDL185W, strain tfp1, active compounds read low) was 0.976 (inactive). For the same compound, the normalized growth (S. cerevisiae deletion strains, locus YDL192W, strain arf1, active compounds read low) was 0.98 (inactive), the normalized growth (S. cerevisiae deletion strains, locus YDR101C, strain arx1, active compounds read low) was 0.993 (inactive) and the normalized growth (S. cerevisiae deletion strains, locus YDR150W, strain NUM1, active compounds read low) was 0.994 (inactive). The normalized growth (S. cerevisiae deletion strains, locus YDR162C, strain NBP2, active compounds read low) was 0.968 (inactive), the normalized growth (S. cerevisiae deletion strains, locus YDR318W, strain mcm21, active compounds read low) was 0.95 (inactive) and the normalized growth (S. cerevisiae deletion strains, locus YDR388W, active compounds read low) was 0.964 (inactive). The normalized growth (S. cerevisiae deletion strains, locus YDR502C, strain sam2, active compounds read low) was 0.957 (inactive), the normalized growth (S. cerevisiae deletion strains, locus YEL061C, strain CIN8, active compounds read low) was 0.992 (inactive) and the normalized growth (S. cerevisiae deletion strains, locus YER110C, active compounds read low) was 0.984 (inactive). For the same compound, the normalized growth (S. cerevisiae deletion strains, locus YER155C, strain BEM2, active compounds read low) was 1 (inactive), the normalized growth (S. cerevisiae deletion strains, locus YER167W, strain BCK2, active compounds read low) was 0.975 (inactive) and the normalized growth (S. cerevisiae deletion strains, locus YGL078C, strain dbp3, active compounds read low) was 0.982 (inactive). The normalized growth (S. cerevisiae deletion strains, locus YGL086W, strain mad1, active compounds read low) was 0.962 (inactive), the normalized growth (S. cerevisiae deletion strains, locus YGL248W, strain PDE1, active compounds read low) was 0.979 (inactive) and the normalized growth (S. cerevisiae deletion strains, locus YGR078C, strain PAC10, active compounds read low) was 0.94 (inactive). The normalized growth (S. cerevisiae deletion strains, locus YGR135W, strain pre9, active compounds read low) was 0.951 (inactive), the normalized growth (S. cerevisiae deletion strains, locus YGR229C, strain SMI1, active compounds read low) was 0.865 (inactive) and the normalized growth (S. cerevisiae deletion strains, locus YGR252W, strain gcn5, active compounds read low) was 0.956 (inactive). For the same compound, the normalized growth (S. cerevisiae deletion strains, locus YHR030C, strain SLT2, active compounds read low) was 0.995 (inactive) and 0.96 (inactive), the normalized growth (S. cerevisiae deletion strains, locus YHR079C, strain IRE1 (second series), active compounds read low) was 0.975 (inactive) and the normalized growth (S. cerevisiae deletion strains, locus YHR079C, strain IRE1, active compounds read low) was 0.946 (inactive). The normalized growth (S. cerevisiae deletion strains, locus YHR094C, strain hxt1, active compounds read low) was 0.981 (inactive), the normalized growth (S. cerevisiae deletion strains, locus YHR129C, strain ARP1, active compounds read low) was 0.984 (inactive) and the normalized growth (S. cerevisiae deletion strains, locus YHR200W, strain rpn10, active compounds read low) was 0.979 (inactive). For the same compound, the normalized growth (S. cerevisiae deletion strains, locus YIL066C, strain RNR3, active compounds read low) was 0.891 (inactive), the normalized growth (S. cerevisiae deletion strains, locus YIL073C, strain SPO22, active compounds read low) was 0.829 (inactive) and the normalized growth (S. cerevisiae deletion strains, locus YIL125W, strain kgd1, active compounds read low) was 0.981 (inactive). For the same compound, the normalized growth (S. cerevisiae deletion strains, locus YIR030C, strain dcg1, active compounds read low) was 0.978 (inactive), the normalized growth (S. cerevisiae deletion strains, locus YJL095W, strain BCK1, active compounds read low) was 0.954 (inactive) and 0.978 (inactive) and the normalized growth (S. cerevisiae deletion strains, locus YJL134W, strain LCB3, active compounds read low) was 0.991 (inactive). For the same compound, the normalized growth (S. cerevisiae deletion strains, locus YJL168C, strain set2, active compounds read low) was 0.978 (inactive), the normalized growth (S. cerevisiae deletion strains, locus YJL187C, strain SWE1 (second series), active compounds read low) was 0.983 (inactive) and the normalized growth (S. cerevisiae deletion strains, locus YJR043C, strain POL32, active compounds read low) was 1.01 (inactive). For the same compound, the normalized growth (S. cerevisiae deletion strains, locus YJR066W, strain TOR1, active compounds read low) was 0.935 (inactive), the normalized growth (S. cerevisiae deletion strains, locus YJR075W, strain HOC1, active compounds read low) was 0.954 (inactive) and the normalized growth (S. cerevisiae deletion strains, locus YKL009W, strain mrt4, active compounds read low) was 0.971 (inactive). The normalized growth (S. cerevisiae deletion strains, locus YKL068W, active compounds read low) was 0.971 (inactive), the normalized growth (S. cerevisiae deletion strains, locus YKL085W, strain MDH1 (second series), active compounds read low) was 0.968 (inactive) and the normalized growth (S. cerevisiae deletion strains, locus YKL085W, strain MDH1, active compounds read low) was 0.968 (inactive). The normalized growth (S. cerevisiae deletion strains, locus YKL190W, strain CNB1, active compounds read low) was 0.989 (inactive), the normalized growth (S. cerevisiae deletion strains, locus YKR001C, strain vps1, active compounds read low) was 0.932 (inactive) and the normalized growth (S. cerevisiae deletion strains, locus YLR039C, strain RIC1, active compounds read low) was 0.79 (inactive). The normalized growth (S. cerevisiae deletion strains, locus YLR058C, strain SHM2, active compounds read low) was 0.978 (inactive), the normalized growth (S. cerevisiae deletion strains, locus YLR102C, strain apc9, active compounds read low) was 0.986 (inactive) and the normalized growth (S. cerevisiae deletion strains, locus YLR113W, strain HOG1, active compounds read low) was 0.948 (inactive). The normalized growth (S. cerevisiae deletion strains, locus YLR262C, strain YPT6, active compounds read low) was 0.768 (inactive), the normalized growth (S. cerevisiae deletion strains, locus YLR268W, strain sec22, active compounds read low) was 0.956 (inactive) and the normalized growth (S. cerevisiae deletion strains, locus YLR330W, strain CHS5, active compounds read low) was 0.992 (inactive). The normalized growth (S. cerevisiae deletion strains, locus YLR342W, strain FKS1 (second series), active compounds read low) was 0.893 (inactive), the normalized growth (S. cerevisiae deletion strains, locus YLR371W, strain rom2, active compounds read low) was 0.986 (inactive) and the normalized growth (S. cerevisiae deletion strains, locus YLR418C, strain cdc73, active compounds read low) was 0.755 (active). For the same compound, the normalized growth (S. cerevisiae deletion strains, locus YML016C, strain PPZ1, active compounds read low) was 0.984 (inactive), the normalized growth (S. cerevisiae deletion strains, locus YML032C, strain rad52, active compounds read low) was 0.954 (inactive) and the normalized growth (S. cerevisiae deletion strains, locus YML124C, strain tub3, active compounds read low) was 0.982 (inactive). For the same compound, the normalized growth (S. cerevisiae deletion strains, locus YMR078C, strain ctf18, active compounds read low) was 0.961 (inactive), the normalized growth (S. cerevisiae deletion strains, locus YMR223W, strain ubp8, active compounds read low) was 0.939 (inactive) and the normalized growth (S. cerevisiae deletion strains, locus YMR263W, strain SAP30, active compounds read low) was 0.993 (inactive). The normalized growth (S. cerevisiae deletion strains, locus YMR307W, strain GAS1, active compounds read low) was 0.887 (inactive), the normalized growth (S. cerevisiae deletion strains, locus YNL067W, strain RPL9B, active compounds read low) was 0.987 (inactive) and the normalized growth (S. cerevisiae deletion strains, locus YNL128W, strain TEP1, active compounds read low) was 0.993 (inactive). The normalized growth (S. cerevisiae deletion strains, locus YNL153C, strain GIM3, active compounds read low) was 0.986 (inactive), the normalized growth (S. cerevisiae deletion strains, locus YNL183C, strain NPR1, active compounds read low) was 0.943 (inactive) and the normalized growth (S. cerevisiae deletion strains, locus YNL233W, strain BNI4, active compounds read low) was 0.989 (inactive). The normalized growth (S. cerevisiae deletion strains, locus YNL250W, strain rad50, active compounds read low) was 0.969 (inactive), the normalized growth (S. cerevisiae deletion strains, locus YNL271C, strain bni1, active compounds read low) was 0.97 (inactive) and the normalized growth (S. cerevisiae deletion strains, locus YNL298W, strain CLA4, active compounds read low) was 0.971 (inactive). For the same compound, the normalized growth (S. cerevisiae deletion strains, locus YNL307C, strain MCK1, active compounds read low) was 0.544 (active), the normalized growth (S. cerevisiae deletion strains, locus YNL322C, strain KRE1, active compounds read low) was 0.994 (inactive) and the normalized growth (S. cerevisiae deletion strains, locus YNR052C, strain pop2, active compounds read low) was 0.963 (inactive). For the same compound, the normalized growth (S. cerevisiae deletion strains, locus YOL006C, strain TOP1, active compounds read low) was 0.867 (inactive), the normalized growth (S. cerevisiae deletion strains, locus YOL012C, strain htz1) was 0.99 (inactive) and the normalized growth (S. cerevisiae deletion strains, locus YOL147C, strain pex11, active compounds read low) was 0.982 (inactive). For the same compound, the normalized growth (S. cerevisiae deletion strains, locus YOR061W, strain CKA2, active compounds read low) was 0.994 (inactive), the normalized growth (S. cerevisiae deletion strains, locus YOR069W, strain VPS5, active compounds read low) was 0.984 (inactive) and the normalized growth (S. cerevisiae deletion strains, locus YOR136W, strain idh2, active compounds read low) was 0.966 (inactive). For the same compound, the normalized growth (S. cerevisiae deletion strains, locus YOR144C, strain elg1, active compounds read low) was 0.981 (inactive), the normalized growth (S. cerevisiae deletion strains, locus YOR184W, strain ser1, active compounds read low) was 0.809 (active) and the normalized growth (S. cerevisiae deletion strains, locus YOR231W, strain MKK1, active compounds read low) was 0.964 (inactive). For the same compound, the normalized growth (S. cerevisiae deletion strains, locus YOR316C, strain cot1, active compounds read low) was 0.977 (inactive), the normalized growth (S. cerevisiae deletion strains, locus YPL055C, strain LGE1, active compounds read low) was 0.96 (inactive) and the normalized growth (S. cerevisiae deletion strains, locus YPL241C, strain CIN2, active compounds read low) was 0.993 (inactive). The normalized growth (S. cerevisiae deletion strains, locus YPL256C, strain CLN2, active compounds read low) was 0.9 (inactive), the normalized growth (S. cerevisiae deletion strains, locus YPR119W, strain clb2, active compounds read low) was 0.976 (inactive) and the normalized growth (S. cerevisiae deletion strains, locus YPR141C, strain kar3, active compounds read low) was 0.957 (inactive). For the same compound, the normalized growth (S. cerevisiae deletion strains, locus YPR163C, strain tif3, active compounds read low) was 0.91 (active), the normalized growth (S. cerevisiae deletion strains, locus YPR167C, strain met16, active compounds read low) was 0.974 (inactive) and the normalized growth (S. cerevisiae deletion strains, strain wtn01, active compounds read low) was 0.966 (inactive). The normalized growth (S. cerevisiae strains, strain wild type, active compounds read low) was 0.986 (inactive).

Reference: PubChem BioAssay AID1159580 (chemical genetic matrix, 2015)
